GC-A act: GC-A (human) enzyme activation; HEK293 GC-A cells, cGMP TR-FRET, EC30 ANP; 0% at EC30 ANP, 100% saturating ANP; activation, % at 10 µM; AID 1671463; 370,000 compounds, 0.14% hits; P16066; in the data active = activation above about 40%
GC-B act: GC-B (human) receptor activation | AID 1920062 | HEK293-GC-B cells, CNP EC30, cGMP TR-FRET; 0% at EC30 CNP, 100% saturating CNP | activation, % at 10 µM | P20594 | 370,000 compounds, 0.11% hits;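 active = activation at 10 µM reaching about 35% in either raw or pattern-adjusted values, limit read from the data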
Target sequence (P20594 whole entry, looked up): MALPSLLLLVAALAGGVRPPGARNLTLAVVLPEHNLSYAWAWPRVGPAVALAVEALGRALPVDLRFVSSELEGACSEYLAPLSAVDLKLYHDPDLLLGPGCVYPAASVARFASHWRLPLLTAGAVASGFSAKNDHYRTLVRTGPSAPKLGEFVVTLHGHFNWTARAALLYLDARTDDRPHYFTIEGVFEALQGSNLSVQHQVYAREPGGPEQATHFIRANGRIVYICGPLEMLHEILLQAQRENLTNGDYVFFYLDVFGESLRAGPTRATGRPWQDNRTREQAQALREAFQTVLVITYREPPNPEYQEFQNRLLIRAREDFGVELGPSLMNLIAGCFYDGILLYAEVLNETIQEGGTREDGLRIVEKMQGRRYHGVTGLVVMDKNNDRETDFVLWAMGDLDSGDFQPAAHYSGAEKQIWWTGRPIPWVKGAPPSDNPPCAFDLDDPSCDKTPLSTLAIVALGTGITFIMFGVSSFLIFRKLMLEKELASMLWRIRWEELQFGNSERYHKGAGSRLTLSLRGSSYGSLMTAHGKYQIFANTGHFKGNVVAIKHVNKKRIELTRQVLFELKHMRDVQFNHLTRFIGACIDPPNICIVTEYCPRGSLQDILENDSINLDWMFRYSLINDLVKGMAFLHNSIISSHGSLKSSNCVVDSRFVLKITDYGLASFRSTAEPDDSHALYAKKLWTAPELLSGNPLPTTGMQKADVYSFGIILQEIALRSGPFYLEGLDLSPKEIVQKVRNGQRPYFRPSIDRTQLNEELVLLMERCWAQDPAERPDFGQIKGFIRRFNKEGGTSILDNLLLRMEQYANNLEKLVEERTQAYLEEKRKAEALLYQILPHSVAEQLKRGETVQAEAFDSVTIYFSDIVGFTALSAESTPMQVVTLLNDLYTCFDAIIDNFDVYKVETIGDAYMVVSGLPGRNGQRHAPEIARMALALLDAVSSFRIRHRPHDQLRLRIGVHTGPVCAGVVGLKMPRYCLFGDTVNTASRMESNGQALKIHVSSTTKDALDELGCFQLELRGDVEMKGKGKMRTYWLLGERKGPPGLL
PLCg1 inh: blocks human PLC-gamma1 enzyme activity | P19174 | inhibition, % at 12.2 µM | purified PLC-gamma1, fluorogenic substrate, fluorescence | AID 720700 | 370,000 compounds, 0.84% hits; in the data active = inhibition above about 9.5%
PLC-beta3 inh: PLC-beta3 (human) inhibition, primary screen | AID 720704 | Purified PLC-beta3, fluorogenic substrate, fluorescence | 370,000 compounds, 0.18% hits | inhibition, % at 12.2 µM | Q01970
PLCg1 ctr: PLC-gamma1 inhibition, counter-screen for PLC-beta3 hits; shares compounds with PLCg1 inh; inhibition, % at 12.3 µM; purified PLC-gamma1, fluorogenic substrate, fluorescence; 3,300 compounds, 3.1% hits; AID 743258; in the data active = inhibition above about 9.5%
PLCbeta3 conf: confirmation of human PLC-beta3 inhibitors; shares compounds with PLCg1 inh; purified PLC-beta3, fluorogenic substrate fluorescence; AID 743261; 3,300 compounds, 1% hits; inhibition, % at 12.3 µM
Numbers stand for hits; n = inactive; x = not tested or not shown. This is a sample that favours compounds with a hit; in the whole collection about 1.2% have one here. Rule as the data show it, unless noted: active = inhibition above about 11%; inactive = the rest.

SMILES | GC-A act | GC-B act | PLCg1 inh | PLC-beta3 inh | PLCg1 ctr | PLCbeta3 conf
COc1cccc(Oc2cn[nH]c2-c2ccc(OC)cc2O)c1 | n | n | n | n | x | x
COc1ccc(CN(C)CC(=O)Nc2ccc(Cl)cc2C(F)(F)F)c(OC)c1 | n | n | 13 | n | n | n
O=C1CCC(=O)N1c1ccc(CSc2nc3ccccc3[nH]2)cc1 | n | n | 11 | n | n | n
Cc1nc(C(F)(F)F)ccc1C(=O)N1CCC1(C)C(=O)NS(=O)(=O)c1cccc(F)c1 (stereo not drawn) | n | n | n | n | x | x
COCCNC(=O)c1ccc(NS(C)(=O)=O)cc1 | n | n | n | n | x | x
C=CCC[C@@H](Cc1ccc(F)cc1)C(=O)OC[C@H](Cc1c[nH]c2ccccc12)NC(=O)[C@@H](CC=C)CC(=O)N[C@@H](CO)Cc1ccccc1 | n | n | 10 | n | n | n
COc1ccc(C2(C(=O)Nc3ccc(OC)cc3OC)CCCC2)cc1 | n | n | n | n | x | x
CCOC(=O)Cn1ccc(NC(=O)COc2ccc(F)cc2)n1 | n | n | n | n | x | x
O=C(CCS(=O)(=O)c1ccccc1)N1CCCc2ccccc21 | n | n | n | n | x | x
Cc1ccc(Nc2cc(C)nc3ncnn23)c(Cl)c1 | n | n | n | n | x | x
Cc1cc(C)nc(Nc2nc(C(N)CCc3ccccc3)cs2)n1 (stereo not drawn) | n | n | 14.0 | 11.1 | n | n
COCOc1cccc(CN2CCC2(C)C(=O)Nc2ccc(C)cc2)c1 (stereo not drawn) | n | n | 12.9 | n | n | n
C[C@H](NC(=O)c1ccc(Br)cc1)C(=O)NCc1ccc(S(N)(=O)=O)cc1 | n | n | 9.6 | n | n | n
COc1cc(/C=N\Nc2nncn2N)ccc1OC(C)=O | n | n | 14 | n | n | n
COc1ccccc1NC(=O)COc1ccc(C(=O)OCC(=O)NC(C)(C)C)cc1OC | n | n | 13 | n | n | n
CC(C)(C)NC(=O)c1cccc2c1OC(C)(C)C2 | n | n | 16 | n | n | n
CCOc1ccc(-n2nnnc2SCC(=O)N2CCOCC2)cc1 | n | n | n | n | x | x
CN(C(=O)COC(=O)C1CCN(S(=O)(=O)c2ccc(Cl)cc2)CC1)C1CCS(=O)(=O)C1 (stereo not drawn) | n | n | n | n | x | x
CCSc1nc2ccccc2n1CC(=O)OC | n | n | 12.6 | n | n | n
COC(=O)COc1ccc(S(=O)(=O)NCc2ccco2)cc1Cl | n | n | 11 | n | n | n
Cc1cccc(NC2=C(NC(=O)c3ccccc3)C(=O)c3ccccc3C2=O)c1 | n | n | 10 | n | n | n
O=C(NCCOc1ccccc1)c1ccc2c(c1)OCO2 | n | n | 13 | n | n | n
Cc1ccsc1C(=O)OCC(=O)N1CC(=O)Nc2ccccc21 | n | n | n | n | x | x
Cc1cc(C)cc(NC(=O)CCOc2ccccc2)c1 | n | n | n | n | x | x
O=C(c1ccc2noc(-c3ccccc3)c2c1)N1CCN(c2ccccc2)CC1 | n | n | n | n | x | x
SMILES | GC-A act | GC-B act | PLCg1 inh | PLC-beta3 inh | PLCg1 ctr | PLCbeta3 conf
COc1ccc(NC2CCCN(C(=O)CCc3cn[nH]c3)C2)cc1 (stereo not drawn) | n | n | 10 | n | n | n
C=C1c2cccc(O)c2C(O)=C2C(=O)[C@]3(O)C(O)=C(C(N)=O)C(=O)[C@@H](N(C)C)[C@@H]3[C@@H](O)[C@H]12 | n | n | 15.3 | n | n | n
Cc1nn(C)cc1CNC(=O)c1cnn2c(C(F)F)cc(C3CC3)nc12 | n | n | n | n | x | x
CCCn1c(=O)c(F)cn(Cc2ccc(OC)c([N+](=O)[O-])c2)c1=O | n | n | n | 12 | n | n
CCOC(=O)C1(C(=O)OCC)NC(=O)CC1CC (stereo not drawn) | n | n | n | n | x | x
O=C(Nc1ccccc1C(=O)N1CCCCCC1)c1ccccc1 | n | n | n | n | x | x
COc1ccc(NC(=O)C2(C)CCCN(C(C)=O)C2)cc1F (stereo not drawn) | n | n | n | n | x | x
CSc1cccc(NC(=O)CN(c2cccc(C)c2)S(C)(=O)=O)c1 | n | n | 11 | n | n | n
O=C(c1cccs1)N1CCN(C(=O)c2cn(-c3ccccc3)nc2-c2ccccc2)CC1 | n | n | n | 11.6 | n | n
